Experiment [1] has as its target Albumin (Bos taurus) (UniProt P02769). The experiment is described as follows: bovine serum albumin binders on microarray, profiling panel, artefact control for SMM control protein annotation, biochemical, small-molecule microarray, Alexa647 label, 635/667 nm fluorescence (AID 1118).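 Also: score merges 667 nm emission intensity and signal-to-noise per printed compound spot.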 Conditions: BSA-A647 binding, fluorescence 635 nm, higher = more signal.
The nature of experiment [2]: small-molecule microarray binders of probe aXIP, primary screen, biochemical, NeuroSMM set, 635/667 nm fluorescence (AID 1119).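 Also: probe is the protein aXip251-270 applied at 1 µg/mL to compound-printed slides; binding of probe to printed compounds measured as 667 nm fluorescence plus signal to noise.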 Conditions: higher = more signal, called active from +8 up or from −8 down.
Experiment [3] can be described thus: small-molecule binders of probe aNOTCH3, primary screen, biochemical, small-molecule microarray, 635/667 nm fluorescence (AID 1120).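 Also: probe is a biotin-tagged antibody raised against NOTCH3 rather than NOTCH3 protein; score merges spot fluorescence near 667 nm with spot signal to noise.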 Conditions: higher = more signal.
Experiment [4] is described as follows: small-molecule binders of probe aNOTCH2, primary screen, biochemical, small-molecule microarray, 635/667 nm fluorescence (AID 1121).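 Also: score merges feature fluorescence read at 667 nm with its signal to noise.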 Conditions: higher = more signal.
Experiment [5] concerns the target Carbonic anhydrase 2 (Homo sapiens) (UniProt P00918). Put plainly: CAII small-molecule binders, profiling panel, biochemical, small-molecule microarray, Alexa647-labelled CAII (AID 1122). Conditions: CAII-A647 binding fluorescence, higher = more signal.
Experiment [6] can be described thus: COS7 lysate on small-molecule microarray, probe aHis, 635 nm (AID 1123).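 Also: z-score combines 667nm fluorescence intensity with signal-to-noise per printed compound spot.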 Conditions: COS7 cell lysate, fluorescence, higher = more signal.
Experiment [7] in a line: compound binding in COS7 lysate, probe aLAP1, primary screen, cell lysate, small-molecule microarray (AID 1124).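 Also: lysate comes from COS7 cells expressing LAP1 and is applied at 0.3 µg/mL; score merges spot fluorescence near 667 nm with signal-to-noise over triplicate slides.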 Conditions: probe aLAP1, fluorescence, higher = more signal.
Experiment [8] relates to Sam68 (KHDRBS1). The experiment is described as follows: Sam68 small-molecule binders, primary screen, biochemical, small-molecule microarray, 635 nm fluorescence (AID 1125).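 Also: score merges 667 nm channel intensity with signal to noise over triplicate slides.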 Conditions: small-molecule microarray binding, higher = more signal.
Experiment [9] relates to Chordin-like protein 2 (CHRDL2). Put plainly: CHRDL2 small-molecule binders, primary screen, biochemical, small-molecule microarray, 635 nm fluorescence (AID 1126).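 Also: printed compound slides probed with Chrdl2 protein at 4 µg/mL for 1 h at 4 C; score merges 667 nm emission intensity with signal to noise over three replicate slides.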 To be noted: small-molecule microarray binding, fluorescence 635 nm; higher = more signal.
Experiment [10] has as its target Concanavalin-A (Canavalia ensiformis) (UniProt P02866). Put plainly: ConA small-molecule binders, primary screen, artefact control for SMM control protein annotation, biochemical, small-molecule microarray, Alexa647 label, 635 nm (AID 1127).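 Also: z combines 667 nm emission intensity with signal-to-noise across three replicate slides.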 To be noted: ConA-A647 binding fluorescence, higher = more signal.
A short description of experiment [11]: anti-His antibody binders, primary screen, artefact control for SMM control protein annotation, biochemical, small-molecule microarray, 635 nm fluorescence (AID 1128).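 Also: score merges feature fluorescence with signal-to-noise for each printed compound spot.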 To be noted: anti-His Alexa647 antibody binding, higher = more signal.
Experiment [12] relates to Human papillomavirus type 1a E7 protein (residues 1-88). Put plainly: HPV1a E7 small-molecule binders, primary screen, biochemical, small-molecule microarray, residues 1-88, 635 nm (AID 1129). Conditions: small-molecule microarray binding, fluorescence 635 nm; higher = more signal.
Experiment [13] concerns the target Focal adhesion kinase 1 (Homo sapiens) (UniProt Q05397). The experiment is described as follows: small-molecule microarray binders of FAK, primary screen, biochemical, 635/667 nm fluorescence, BSA, DTT (AID 1130).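 Also: composite of spot emission at 667 nm and signal to noise over triplicate slides.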 To be noted: PTK2 binding, 635 nm fluorescence, higher = more signal.
Experiment [14] relates to Fibrinogen (Alexa647-labelled). Put plainly: fibrinogen binders on compound microarrays, profiling panel, artefact control for SMM control-protein annotation, biochemical, small-molecule microarray, 635/667 nm fluorescence (AID 1131).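 Also: z-score merges 667 nm fluorescence with per-spot signal-to-noise over triplicate slides.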 Conditions: fibrinogen-A647 binding fluorescence, higher = more signal.
Experiment [15] addresses Follistatin (Homo sapiens) (UniProt P19883). The experiment is described as follows: follistatin binders on small-molecule microarrays, primary screen, biochemical, small-molecule microarray, 635/667 nm fluorescence (AID 1132). To be noted: FST binding, 635 nm fluorescence, higher = more signal.
Experiment [16] deals with Fibroblast growth factor 2 (Homo sapiens) (UniProt P09038). The experiment is described as follows: FGF2 binders on small-molecule microarrays, primary screen, biochemical, small-molecule microarray, 635/667 nm fluorescence (AID 1133). Conditions: small-molecule microarray binding, FGF2, fluorescence 635/667; higher = more signal.
A short description of experiment [17]: mitochondrial membrane potential change in A549 cells, profiling panel, cell-based, JC-1 fluorescence, basal, 24 h, 100 nL (AID 1138).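 Also: A549 lung adenocarcinoma cells under basal conditions with no added stimulus; test concentration not given here.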 Conditions: higher = more signal.
For experiment [18], the system named is Lefty1. The experiment is described as follows: Lefty1 binders on small-molecule microarrays, primary screen, biochemical, small-molecule microarray, 635/667 nm fluorescence (AID 1139). To be noted: small-molecule microarray binding, fluorescence 635/667; higher = more signal.
For experiment [19], the system named is wheat germ agglutinin (Triticum aestivum), Alexa647-labelled. The experiment is described as follows: wheat germ agglutinin binders on compound microarrays, profiling panel, artefact control for SMM control-protein annotation, biochemical, small-molecule microarray, 635/667 nm fluorescence (AID 1140).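 Also: score merges 667 nm feature emission with signal to noise over triplicate slides.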 Conditions: WGA-A647 binding, 635 nm fluorescence, higher = more signal.

Experiment [20] addresses Luciferin 4-monooxygenase (Photinus pyralis) (UniProt P08659). Put plainly: firefly luciferase enzyme inhibitors, primary screen, biochemical, luminescence, purified enzyme, 2006 set (AID 1141).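 Also: cell-free assay with purified firefly luciferase at 100 ng per well in PBS; test concentration not given here.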 Conditions: SteadyGlo luminescence, 30 min, higher = more signal, called active from +8 up or from −8 down.

Activity calls are given as the source filed them.

This is an account of results in PubChem BioAssay.

Chain of Fibroblast growth factor 2 (Homo sapiens) (P09038 whole entry, looked up): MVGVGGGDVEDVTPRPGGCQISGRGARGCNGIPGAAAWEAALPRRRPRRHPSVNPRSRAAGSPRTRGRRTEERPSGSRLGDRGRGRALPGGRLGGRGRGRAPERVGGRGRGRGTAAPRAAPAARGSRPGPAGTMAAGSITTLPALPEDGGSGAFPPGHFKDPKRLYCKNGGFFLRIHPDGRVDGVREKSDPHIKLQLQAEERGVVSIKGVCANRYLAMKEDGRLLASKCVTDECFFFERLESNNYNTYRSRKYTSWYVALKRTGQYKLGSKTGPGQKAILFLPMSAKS
Chain of Focal adhesion kinase 1 (Homo sapiens) (Q05397 whole entry, looked up): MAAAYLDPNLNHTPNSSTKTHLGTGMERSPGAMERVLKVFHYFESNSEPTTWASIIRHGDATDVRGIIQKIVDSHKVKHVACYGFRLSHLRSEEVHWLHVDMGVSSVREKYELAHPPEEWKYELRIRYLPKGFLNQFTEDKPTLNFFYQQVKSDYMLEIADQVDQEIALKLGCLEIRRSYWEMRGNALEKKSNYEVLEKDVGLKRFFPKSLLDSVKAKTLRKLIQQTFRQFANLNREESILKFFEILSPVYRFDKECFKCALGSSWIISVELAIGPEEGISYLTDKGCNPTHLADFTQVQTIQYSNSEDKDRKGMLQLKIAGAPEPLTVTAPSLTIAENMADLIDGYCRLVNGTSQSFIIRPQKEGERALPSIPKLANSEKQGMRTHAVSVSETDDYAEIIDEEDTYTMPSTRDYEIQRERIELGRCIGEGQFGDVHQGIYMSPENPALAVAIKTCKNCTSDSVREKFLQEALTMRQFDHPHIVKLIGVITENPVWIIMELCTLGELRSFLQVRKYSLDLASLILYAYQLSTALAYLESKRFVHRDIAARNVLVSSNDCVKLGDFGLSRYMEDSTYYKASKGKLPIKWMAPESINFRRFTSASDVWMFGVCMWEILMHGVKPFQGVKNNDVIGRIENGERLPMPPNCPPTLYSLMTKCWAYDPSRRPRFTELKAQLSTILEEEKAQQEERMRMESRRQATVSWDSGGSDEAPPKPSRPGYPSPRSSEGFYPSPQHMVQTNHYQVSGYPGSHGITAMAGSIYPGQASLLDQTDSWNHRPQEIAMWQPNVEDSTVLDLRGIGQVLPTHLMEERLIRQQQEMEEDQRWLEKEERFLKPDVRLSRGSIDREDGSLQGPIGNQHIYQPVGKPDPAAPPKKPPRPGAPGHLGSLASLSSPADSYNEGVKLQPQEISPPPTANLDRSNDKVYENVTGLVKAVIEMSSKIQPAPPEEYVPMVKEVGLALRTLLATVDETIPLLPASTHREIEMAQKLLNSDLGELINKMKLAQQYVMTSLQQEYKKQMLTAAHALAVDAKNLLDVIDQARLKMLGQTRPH
Chain of Luciferin 4-monooxygenase (Photinus pyralis) (P08659 whole entry, looked up): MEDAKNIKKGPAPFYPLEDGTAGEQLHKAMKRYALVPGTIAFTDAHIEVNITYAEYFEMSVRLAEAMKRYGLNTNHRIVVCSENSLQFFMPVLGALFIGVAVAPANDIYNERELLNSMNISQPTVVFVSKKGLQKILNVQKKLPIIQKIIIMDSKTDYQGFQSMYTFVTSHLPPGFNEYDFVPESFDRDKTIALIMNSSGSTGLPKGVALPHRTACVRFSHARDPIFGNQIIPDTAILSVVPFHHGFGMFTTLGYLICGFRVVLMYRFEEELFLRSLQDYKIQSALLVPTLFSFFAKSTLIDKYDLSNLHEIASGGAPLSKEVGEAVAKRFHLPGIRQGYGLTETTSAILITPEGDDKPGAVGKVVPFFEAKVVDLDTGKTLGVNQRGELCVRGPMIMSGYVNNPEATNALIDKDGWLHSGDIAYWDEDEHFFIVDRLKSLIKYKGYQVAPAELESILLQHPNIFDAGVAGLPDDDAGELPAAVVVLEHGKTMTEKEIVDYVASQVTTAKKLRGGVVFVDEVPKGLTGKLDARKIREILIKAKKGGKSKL
Chain of Albumin (Bos taurus) (P02769 whole entry, looked up): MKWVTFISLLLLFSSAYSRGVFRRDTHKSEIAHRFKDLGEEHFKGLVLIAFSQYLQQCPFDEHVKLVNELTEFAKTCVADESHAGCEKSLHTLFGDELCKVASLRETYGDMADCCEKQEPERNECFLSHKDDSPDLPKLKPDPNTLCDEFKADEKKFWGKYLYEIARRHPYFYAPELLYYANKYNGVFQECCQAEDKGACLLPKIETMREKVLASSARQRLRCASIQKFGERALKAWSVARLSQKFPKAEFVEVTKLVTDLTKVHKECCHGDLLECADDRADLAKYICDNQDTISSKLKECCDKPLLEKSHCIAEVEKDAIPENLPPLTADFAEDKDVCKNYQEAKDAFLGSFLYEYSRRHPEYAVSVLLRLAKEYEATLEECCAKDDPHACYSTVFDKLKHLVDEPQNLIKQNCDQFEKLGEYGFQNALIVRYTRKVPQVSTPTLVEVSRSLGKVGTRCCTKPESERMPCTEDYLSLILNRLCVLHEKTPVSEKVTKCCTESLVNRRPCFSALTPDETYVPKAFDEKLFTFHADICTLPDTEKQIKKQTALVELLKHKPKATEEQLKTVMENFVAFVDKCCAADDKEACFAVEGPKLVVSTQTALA
Chain of Follistatin (Homo sapiens) (P19883 whole entry, looked up): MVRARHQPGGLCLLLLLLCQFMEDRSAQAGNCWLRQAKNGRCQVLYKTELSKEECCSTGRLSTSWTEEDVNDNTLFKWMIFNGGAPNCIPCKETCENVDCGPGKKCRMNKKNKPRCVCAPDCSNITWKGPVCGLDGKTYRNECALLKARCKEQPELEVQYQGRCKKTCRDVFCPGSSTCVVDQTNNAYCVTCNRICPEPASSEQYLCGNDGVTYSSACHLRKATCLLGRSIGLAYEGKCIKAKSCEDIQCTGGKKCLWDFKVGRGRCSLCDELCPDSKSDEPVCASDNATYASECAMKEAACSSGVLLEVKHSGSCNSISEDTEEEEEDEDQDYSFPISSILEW
Chain of Concanavalin-A (Canavalia ensiformis) (P02866 whole entry, looked up): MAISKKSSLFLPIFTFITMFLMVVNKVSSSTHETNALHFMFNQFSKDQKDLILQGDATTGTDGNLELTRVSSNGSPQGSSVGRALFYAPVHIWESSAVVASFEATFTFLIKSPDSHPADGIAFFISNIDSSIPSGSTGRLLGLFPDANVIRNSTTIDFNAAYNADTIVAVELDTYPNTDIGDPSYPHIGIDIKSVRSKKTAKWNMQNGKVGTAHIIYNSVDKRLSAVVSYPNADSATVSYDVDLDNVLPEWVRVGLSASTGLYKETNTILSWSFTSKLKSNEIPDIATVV

For `CCOC(=O)[C@H]1C/C=C/C[C@H](C(=O)OCC)C(=O)O[C@H]2[C@@H](OC)O[C@H](CO)[C@@H](OC(=O)c3ccc(Br)cc3)[C@@H]2OC1=O`, the composite z-score in experiment [1] was 0.184; in [3], 0.037; in experiment [4] it was -0.0956; in [5], 0.397; in experiment [6], 0.306; in experiment [7], 0.435. Besides, the composite z-score in [8] was -0.0942; in [9], 0.406; in [10], 0.205; in [11], 0.272; in [12] it was 0.189; in experiment [13] it was 0.143. Further, the composite z-score in experiment [14] was determined as 0.223; in experiment [15], 1.06; in experiment [16], 1.06; in experiment [18], 0.31; in experiment [19] it was 0.329. Besides, the composite Z-score in experiment [2] was 0.38 (inactive). Further, the z-score in [17] was 2.47; in experiment [20], -0.0361 (inactive).
For the molecule `COc1ccc([Si](C)(C)[C@@H]2[C@@H](CCO)O[C@]3(C(=O)N(Cc4cccc(N5CCOC5=O)c4)c4ccccc43)[C@H]2C)cc1`, the composite z-score was 0.757 in [1]; 0.326 in experiment [3]; -0.0907 in [4]; 0.219 in experiment [5]; 0.531 in experiment [6]; -0.231 in [7]. For the same molecule, the composite z-score in experiment [8] is 1.15; in [9], -0.0408; in experiment [10], 1.12; in experiment [11], 0.0657; in experiment [12] it was 0.981; in experiment [13], -0.0325. Moreover, the composite z-score in experiment [14] was determined as 0.9; in [15], 1; in experiment [16], 0.568; in experiment [18] it was 0.26; in experiment [19], 1.08. In addition, the composite Z-score in experiment [2] was -0.295 (inactive). Besides, the z-score in [17] is -0.393; in [20], -0.335 (inactive).
As to `C#CCN(C/C=C/c1ccccc1)[C@H](CO)c1ccccc1`, the composite z-score was -0.287 in experiment [1]; -0.274 in experiment [3]; -0.196 in experiment [4]; 0.0571 in experiment [5]; -0.128 in experiment [6]; -0.0886 in experiment [7]. The composite z-score in [8] is -0.142; in experiment [9], -0.0231; in experiment [10], -0.159; in experiment [11] it was -0.429; in [12], 0.168; in experiment [13] it was -0.0352. The composite z-score in experiment [14] is -0.213; in experiment [15], 0.495; in experiment [16], 0.444; in experiment [18], 0.968; in experiment [19], 0.241. Also, the composite Z-score in experiment [2] is -0.014 (inactive). Also, the z-score in experiment [17] was -1.38; in experiment [20], 0.616 (inactive).
As to `COC(=O)[C@H](Cc1ccccc1)N[C@H](/C=C/C1CC1)[C@@H](O)Cc1ccccc1`, the composite z-score in experiment [1] was -0.115; in experiment [3] it was 0.392; in experiment [4], -0.193; in experiment [5], -0.36; in experiment [6], 0.369; in experiment [7] it was -0.309. Also, the composite z-score in experiment [8] was -0.56; in experiment [9], -0.318; in [10], -0.811; in experiment [11], -0.174; in experiment [12], -0.688; in experiment [13] it was -0.295. Also, the composite z-score in experiment [14] was -1.05; in experiment [15], 0.395; in [16], 0.123; in [18], -0.0264; in experiment [19], 0.0999. Moreover, the composite Z-score in experiment [2] is 0.448 (inactive). Further, the z-score was -0.0444 in [17] and 0.723 (inactive) in [20].
Regarding `O=C(NC1CC1)[C@@H]1c2ccccc2C(=O)N(C2Cc3ccccc3C2)[C@H]1c1ccc(CO)cc1`, the composite z-score was 0.378 in [1]; -0.0166 in experiment [3]; 0.0386 in experiment [4]; 0.608 in experiment [5]; 1.41 in [6]; 0.237 in experiment [7]. Also, the composite z-score turned out to be 1.24 in [8]; 0.847 in experiment [9]; 0.918 in experiment [10]; 2.65 in [11]; 1.18 in experiment [12]; 0.167 in experiment [13]. The composite z-score in experiment [14] was -0.677; in [15] it was 1.29; in [16] it was 0.988; in experiment [18], 0.294; in [19], 0.0895. Also, in experiment [2], the composite Z-score was -0.358 (inactive). In addition, the results for the z-score in [17] and in [20] were 1.64 and 0.659 (inactive), respectively.
In the case of `C=CCC(OC(C)=O)[C@@H]1[C@@H](N(Cc2cc3ccccc3o2)C(=O)Cc2ccc(OC)cc2)c2cc(OCCCO)ccc2N1C(=O)c1ccc2ccccc2c1` (stereo not given in full), the composite z-score in experiment [1] is 0.234; in experiment [3] it was -0.0485; in experiment [4], -0.0652; in experiment [5], 0.386; in experiment [6], 0.13; in experiment [7], 0.16. In addition, the composite z-score was -0.427 in [8]; -0.257 in [9]; -0.439 in [10]; 0.19 in [11]; -0.491 in [12]; 0.115 in experiment [13]. Further, the composite z-score in experiment [14] is -1.19; in experiment [15], 0.2; in experiment [16] it was -0.568; in experiment [18], 0.128; in [19], 0.757. Further, in experiment [2], the composite Z-score is 0.39 (inactive). Also, the figures for the z-score in [17] and in experiment [20] were -0.319 and 0.148 (inactive), respectively.
